Our source for the Potency and activation values is PubChem BioAssay (Tox21).

Active and inactive are the calls of the source. A call without a number means that no potency is given here. The call rests on the fitted dose curve.

Sequence of Muscarinic acetylcholine receptor M1 (Homo sapiens) (P11229 whole entry, looked up): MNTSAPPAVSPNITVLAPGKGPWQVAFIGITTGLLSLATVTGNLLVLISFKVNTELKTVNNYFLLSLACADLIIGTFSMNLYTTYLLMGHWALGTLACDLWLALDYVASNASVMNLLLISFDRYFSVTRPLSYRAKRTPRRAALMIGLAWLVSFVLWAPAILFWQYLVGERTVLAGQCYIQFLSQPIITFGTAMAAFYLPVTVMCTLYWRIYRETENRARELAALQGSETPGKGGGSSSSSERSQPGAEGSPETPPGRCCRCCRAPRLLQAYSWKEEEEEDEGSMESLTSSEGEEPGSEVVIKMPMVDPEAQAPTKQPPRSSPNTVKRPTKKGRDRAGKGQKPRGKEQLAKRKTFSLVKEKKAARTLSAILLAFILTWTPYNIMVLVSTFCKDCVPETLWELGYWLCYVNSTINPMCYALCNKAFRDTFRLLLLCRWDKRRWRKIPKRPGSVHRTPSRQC

The target of the assay is Muscarinic acetylcholine receptor M1 (Homo sapiens) (UniProt P11229). As to the kind of experiment: Cholinergic receptor muscarinic 1 (CHRM1) small molecule agonists, cell-based qHTS assay (AID 1963589). Further: nearly all actives have a fitted effect of over 35% in size. As to conditions: CHRM1-CHO cells, agonist mode, calcium flux fluorescence; series mostly up to 76.8 µM. From the text:
National Center for Advancing Translational Sciences [NCATS]
Division of Preclinical Innovation [DPI]
U.S. Environmental Protection Agency [EPA]
National Institutes of Environmental Health Sciences [NIEHS]
National Toxicology Program [NTP]
U.S. Food and Drug Administration [FDA]
The CHRM1 is a muscarinic receptor. This receptor plays a crucial role in learning and memory processes and has long been identified as a promising therapeutic target for the improvement of cognitive decline in Alzheimer's disease (AD). The CHRM1-CHO cell line stably expressing human muscarinic acetylcholine receptor M1 (CHRM1) can be used for screening agonists and antagonists of interactions between CHRM1 and its ligands. The CHRM1-CHO Calcium Flux Assay is a homogeneous fluorescence-based assay for detecting the intracellular calcium level using FDSS kinetic plate reader system.
CHRM1-CHO cells were dispensed at 1000 cells/3uL/well in 1536-well black-clear bottom plates using a Multidrop Dispenser. After the assay plates were incubated at a 37 C/5% CO2 incubator for 18 h, 3 uL of Dye Loading Buffer was transferred to the assay plate by a Flying Reagent Dispenser. The assay plates were incubated at 37 C for 1h. For agonist mode, 23 nL of compounds dissolved in DMSO, positive controls or DMSO only was transferred to the assay plate by a pin tool. […] Each test compound was measured at 15 concentrations in three independent runs.
`O=C(Nc1ccccc1)c1ccccc1O`: the Potency entry was “inactive”. Take `CCCCCCCCCCCCCCCCCCOCCO`: the activation is -0.156% [at 15.8 µM] (inactive). `CN1CCN(C2=Nc3ccccc3Oc3ccc(Cl)cc32)CC1`: the Potency result was “inactive”. Consider `CNC(=O)N(c1ccccc1)c1ccccc1`, for which the Potency result was “inactive”. With `SCCCCCCCCS`, the Potency entry is “inactive”. For `C=CC(=O)OCCCCCCCCCC`, the Potency result is “inactive”. `CC(N)C(=O)OC(C)(C)Cc1ccc(Cl)cc1` (stereo not given): the Potency result is “inactive”. For the compound `C[C@H]1NCc2cc(-c3ccc4c(=O)c(C(=O)O)cn(C5CC5)c4c3OC(F)F)ccc21`, the activation was -0.122% [at 15.8 µM] (inactive).

For `CCCCCCCCCOC(=O)c1ccc(O)cc1`, the Potency result was “inactive”. Take `Nc1ccc(S(=O)(=O)NCc2ccccc2)cc1`: the Potency entry is “inactive”. On to `CN(C[C@@H](CC[N+]12CCC(C3CCCCC3)(CC1)CC2)c1ccc(Cl)c(Cl)c1)C(=O)c1cc(C(F)(F)F)cc(C(F)(F)F)c1`, for which the Potency result was “inactive”. Take `C=C(C)C(=O)OCCCCCCCCCCOC(=O)C(=C)C`: the Potency result was “inactive”. On the same count and under the same terms, with `CC(C)(C)C(=O)NCCCC(=O)O` the entry was “inactive”; with `C=C(C)CCCC(C)CCO` (stereo not given), “inactive”; with `C/C=C(/C(=C/C)c1ccc(O)cc1)c1ccc(O)cc1`, “inactive”.

For `Cc1occc(=O)c1OC(=O)C(C)C`, the Potency entry is “inactive”. Same read-out and setting: with `O=C(CCN1CCC(c2ccccc2)C1)c1ccc2c(c1)OCCO2` (stereo not given) the entry was “inactive”. `CCCCCCCCCC=O`: the Potency entry is “inactive”. For `CCCCCCCC/C=C\CCCCCCCCOCCO`, the Potency result is “inactive”.

Consider `CCCCCCCC(=O)Oc1c(Br)cc(C#N)cc1Br`, for which the Potency result was “inactive”. Still for that read-out and setting: in the case of `CC1(C)C(=O)C(C)(C)C1=O` it was “inactive”.

With `COC(=O)c1ccc(OC)cc1`, the Potency entry is “inactive”. Still for that read-out and setting: with `CC(C)C[C@H](NC(=O)[C@H](CCc1ccccc1)NC(=O)CN1CCOCC1)C(=O)N[C@@H](Cc1ccccc1)C(=O)N[C@@H](CC(C)C)C(=O)[C@@]1(C)CO1` the entry was “inactive”; with `CC(C)OCC1CO1` (stereo not given), “inactive”.

Turning to `C/C=C(\C)C=O`, the Potency result is “inactive”. As for `NC(=O)N(O)[C@@H]1C=C[C@H](Oc2cccc(Oc3ccc(F)cc3)c2)C1`, the Potency entry was “inactive”. On to `Cc1ccc(C(=O)c2ccccc2)cc1`, for which the Potency entry was “inactive”. Turning to `CC(C)(O)c1ccc(CNC(=O)c2cccnc2Oc2ccc(F)cc2)cc1`, the Potency result is “inactive”. For the compound `CCN(O)CC`, the Potency entry was “inactive”. `Nc1ccc(C(=O)OCC(O)CO)cc1` (stereo not given): the Potency entry was “inactive”. As for `NC(=O)C1(N2CCCCC2)CCN(CCCC(=O)c2ccc(F)cc2)CC1`, the Potency result was “inactive”.

`OC1OCCOC1O` (stereo not given): the Potency result was “inactive”.

With `OCCCCC(O)CO` (stereo not given), the Potency result is “inactive”. In the case of `C=C1C[C@@]23CC[C@H]4[C@@](C)(CCC[C@@]4(C)C(=O)O[C@@H]4O[C@H](CO)[C@@H](O)[C@H](O)[C@H]4O)[C@@H]2CC[C@]1(O[C@@H]1O[C@H](CO)[C@@H](O)[C@H](O[C@@H]2O[C@H](CO)[C@@H](O)[C@H](O)[C@H]2O)[C@H]1O[C@@H]1O[C@H](CO)[C@@H](O)[C@H](O)[C@H]1O)C3`, the Potency result is “inactive”.

Turning to `O=C(OCCCCCOC(=O)c1ccccc1)c1ccccc1`, the Potency result was “inactive”. The same measure, in the same setting: with `CC/C=C\CCOC(=O)c1ccccc1O` the entry was “inactive”; with `Cc1cc(=O)[nH]c(=O)[nH]1`, “inactive”.

On to `CCCCOC(=O)C(C)O` (stereo not given), for which the Potency result is “inactive”.

For the compound `CC12CCCC=C1C(=O)OC2=O` (stereo not given), the Potency entry was “inactive”. Still for that read-out and setting: with `Oc1ccc(-c2ccc(O)cc2)cc1` the entry was “inactive”.
